Most compounds without a hit are left out; they make up all but 12% or so of the library.
Lmaj promast: reduces viability of Leishmania major promastigotes. resazurin fluorescence viability. inhibition, % at 10 µM. actives 9% (n = 200,000). AID 1063; in the data active means inhibition above about 50%;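 further: promastigotes grown with compound for 44 hours at 28 °C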
CHOP inh: CHOP inhibition in unfolded protein response | actives 3.8% (n = 220,000) | AID 2732 | CHO-K1 CHOP-promoter luciferase, tunicamycin-induced, 15-18 h | inhibition, % at 10 µM;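 active means compounds that reduced the stress-induced luciferase reporter signal by more than about 70% of percent inhibition, limit read from the data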
Arbovirus anti: arbovirus infection inhibition. arbovirus infection cell-based antiviral screen. inhibition, % at 10 µM. actives 0.37% (n = 200,000); in the data active means inhibition above about 30%
WT yeast gro inh: growth inhibition of WT yeast, mitochondrial fusion screen. inhibition, % at 10 µM. AID 1362. mitochondrial fusion phenotypic screen, WT strain. actives 2.1% (n = 190,000); in the data active means inhibition above about 58%; tested in S. cerevisiae
Of the large screens only hits and unclear results are named; the others gave an inactive call.

COc1ccc(NC(=O)NCCCN2CCN(c3cc(C)ccc3C)CC2)cc1	CHOP inh 71.6
COc1ccc2oc(=O)c(C(=O)Nc3cccc(C)c3)cc2c1	CHOP inh 82.2
COc1ccc(CCN(C(=O)C(F)(F)F)C(C(=O)NC2CCCC2)c2cccs2)cc1OC (centres undefined)	Lmaj promast 59
COc1ccc(C(=O)NC(Nc2ccc(C)cc2)C(Cl)(Cl)Cl)cc1 (centres undefined)	Lmaj promast 74.7
Cc1nn(-c2ccccc2)c(N2CCCC2)c1/C=N/NC(=S)Nc1ccccc1C(F)(F)F	Lmaj promast 99
COc1cc(NC(=O)Nc2cccc(Cl)c2)c(OC)cc1NC(=O)CN1CCCCC1	Lmaj promast 51.1
COc1ccccc1N1CCN(C(CNS(=O)(=O)c2ccccc2)c2cccnc2)CC1 (centres undefined)	Lmaj promast 93
CC(C)(C)n1nnnc1C(c1ccc(Cl)cc1)N(Cc1cccnc1)Cc1ccco1 (centres undefined)	Lmaj promast 100, WT yeast gro inh 68
O=C(CNCCc1ccccc1)N1CCc2ccccc2C1	none
CCNc1oc(-c2ccc(OC)cc2)nc1S(=O)(=O)c1ccc(Br)cc1	none
O=C1/C(=C/c2ccccn2)COc2ccccc21	Lmaj promast 100
COc1cccc2c1OCC/C2=N\NC(=O)C(C)Oc1ccc([N+](=O)[O-])cc1 (centres undefined)	none
Cc1ccc(S(=O)(=O)c2cc3c(=O)n4ccccc4nc3n(Cc3ccco3)c2=N)cc1C	Lmaj promast 56.0
Cc1c(-n2c(SCC(=O)NC(C)C)nc3ccccc3c2=O)c(=O)n(-c2ccccc2)n1C	none
COc1ccc(S(=O)(=O)N2CCCCC2)cc1NC(=O)c1ccc([N+](=O)[O-])o1	Lmaj promast 90
CC(C)N1CCC2(CC1)N=C(c1ccc3c(c1)OCO3)CC(c1cc(Cl)ccc1O)N2 (centres undefined)	Lmaj promast 100
CCOc1ccc2c(c1)-c1c(ssc1=S)C(C)(C)N2C(=O)c1ccco1	none
CCS(=O)(=O)Nc1ccc2[nH]c(=O)[nH]c2c1	none
Cc1ccc(NC(=O)c2ccc(Cl)cc2Cl)cc1O	none (no result: Lmaj promast, Arbovirus anti, WT yeast gro inh)
Cc1ccc(S(=O)(=O)N2CCN(C(=O)Cn3nc(C(=O)O)c4ccccc4c3=O)CC2)cc1	none (no result: Lmaj promast, Arbovirus anti, WT yeast gro inh)
CCc1ccc(NC(=O)c2cc3c(C)nc4ccccc4c3o2)cc1	WT yeast gro inh 63
C=CCNC(=S)N/N=C(\C)c1ccccn1	Lmaj promast 99.7
Cc1cc(C(=O)CSc2nnc(-c3ccco3)o2)c(C)n1Cc1ccco1	Arbovirus anti 31
CC1CCN(c2nc(-c3ccncc3)nc3ccccc23)CC1	Lmaj promast 98.9
Cc1cc2cc(C)c(NCCNC(=O)c3cccc(F)c3)nc2cc1C	none
COc1ccc(-c2[nH]c(-c3ccccc3)nc2SCC(=O)NC2CCCC2)cc1	none
O=C(NC(=S)Nc1ccc(Cl)cn1)C(c1ccccc1)c1ccccc1	WT yeast gro inh 72.5
CSC1=NC(=O)/C(=C\c2cccc3ccccc23)S1	CHOP inh 103
O=c1c2ccccc2nc(N/N=C/c2ccc(O)cc2)n1O	none
CCOc1ccc(N(CC(=O)N2CCc3ccccc32)S(=O)(=O)c2c(C)noc2C)cc1	none
O=C(NC1=NCCS1)c1ccccc1OCc1ccc(F)cc1	none
CCOc1ccc2nc(NC(=O)c3cccc(-c4cc5ccccc5oc4=O)c3)sc2c1	CHOP inh 92
COCCCn1cc(C(=O)c2ccccc2OCC(=O)Nc2cccc(F)c2)cc(C#N)c1=O	none
O=C(COc1ncnc2ccccc12)Nc1ccccc1[N+](=O)[O-]	none
CCOC(=O)c1sc(N2N=C(C)C(N=Nc3cccc(C)c3)C2=O)nc1C (centres undefined)	none (no result: Lmaj promast, Arbovirus anti, WT yeast gro inh)
O=C(NCc1ccncc1)/C(=C/c1cccc([N+](=O)[O-])c1)NC(=O)c1ccccc1	none (no result: Lmaj promast, Arbovirus anti, WT yeast gro inh)
CC(C)CC(=O)c1c[nH]c(C(=O)N2CCN(Cc3ccccc3)CC2)c1	none
O=[N+]([O-])c1ccc(Oc2ccc(Oc3ccc(C(F)(F)F)cn3)cc2)nc1	none (no result: Lmaj promast, Arbovirus anti, WT yeast gro inh)
Cc1ccc(C)c(N2CCN(C(=O)C3CCN(S(=O)(=O)c4c(C)noc4C)CC3)CC2)c1	none (no result: Lmaj promast, Arbovirus anti, WT yeast gro inh)
O=C(c1ccc(F)cc1)N1CCN(c2ccc([N+](=O)[O-])cc2-n2cccc2)CC1	none (no result: Lmaj promast, Arbovirus anti, WT yeast gro inh)
Cc1nn(-c2ccc(F)cc2)c(Cl)c1/C=C/C(=O)N1CCNC(=O)C1	none
CCOC(=O)C1CCCN(CCC(=O)Nc2ccccc2)C1 (centres undefined)	none
C=C(C)CCC1(C)NC(=O)N(c2ccccc2)N1 (centres undefined)	none (no result: Lmaj promast, Arbovirus anti, WT yeast gro inh)
CCOc1ccc(NC(=O)CSCc2cnn(-c3ccccc3)c2-n2cccc2)cc1	none
CC(=O)c1cccc(NS(=O)(=O)c2ccc(N/C=C/C(=O)c3ccc(F)cc3)cc2)c1	CHOP inh 83
O=C(CO/N=C/c1ccccc1O)N1CCc2ccccc21	Lmaj promast 75
Cc1ccc(NC(=S)N(CCN2CCCCC2)Cc2ccco2)cc1	none
CCOc1ccc(CN2CCN(CCCn3cccn3)CC2CCO)cc1 (centres undefined)	Lmaj promast 92.4
C=C(C)c1cccc(C(C)(C)NC(=O)Nc2ccccc2OCC)c1	Lmaj promast 55
COc1cc2ncnc(NCc3ccccc3Cl)c2cc1OC	none
CC(NS(=O)(=O)c1ccc(Br)cc1)C(N)=O (centres undefined)	WT yeast gro inh 66
Oc1c(N=Nc2ccccn2)ccc2ccccc12	Lmaj promast 100.2, CHOP inh 79.5
Cc1ccccc1-c1nc(CN(Cc2c(C)nn(C)c2C)C2CC2)c(C)o1	none
Cc1nn(-c2ccccc2)c(Cl)c1/C=N/O	none
CS(=O)(=O)N(CC(=O)Nc1ccccc1-c1ccccc1)c1ccc(F)cc1	none
OC(CN1CCN(c2ccccn2)CC1)Cn1c2ccccc2c2ccccc21 (centres undefined)	Lmaj promast 100, CHOP inh 72
COc1ccc(C2CC(=O)Oc3cc(O)cc(O)c32)cc1 (centres undefined)	none (no result: Lmaj promast, Arbovirus anti, WT yeast gro inh)
CCOC(=O)c1[nH]c2ccccc2c1NC(=O)Nc1ccc(OC)cc1	CHOP inh 86.5
CC(=O)Oc1ccc(OC(C)=O)c2c1CC(C)=C(C)C2	none (no result: Lmaj promast, Arbovirus anti, WT yeast gro inh)
COCCn1c(=NC(=O)c2ccco2)sc2cc(C(=O)OC)ccc21	none
COc1ccc([N+](=O)[O-])cc1NC(=O)c1ccccc1N(C)S(C)(=O)=O	none
CC(C)[C@H](NC(=O)c1ccccc1)C(=O)OCC(=O)/C=C1/N(C)c2ccccc2C1(C)C	CHOP inh 70.0
CC(C)CC(=O)NC(=S)Nc1cccc(NC(=O)c2ccccc2)c1	Lmaj promast 100
C#CCn1c(S(=O)(=O)Cc2ccc(F)cc2)nc(-c2ccccc2)c1-c1ccccc1	Lmaj promast 96
CCCN(CCC)c1nc(C#N)nc(N(CCC)CCC)n1	none
Cc1cc(/C=C(\C#N)C(=O)OCC(=O)NC(=O)NC(C)(C)C)c(C)n1CCC(C)C	none
Cc1ccc2ncnc(Nc3cccc(C(=O)O)c3)c2c1	none
O=C(CSc1nnc(-c2ccc(C(F)(F)F)cn2)s1)c1ccccc1	none (no result: Lmaj promast, Arbovirus anti, WT yeast gro inh)
CC(Sc1ccccc1)C(=O)Nc1ccccc1C(=O)N1CCOCC1 (centres undefined)	none
O=C(CNc1ccccc1)N/N=C/c1cn(-c2ccccc2)nc1-c1ccccc1	Lmaj promast 69, CHOP inh 96
COCc1cc(N2CCCC2)nc(-c2ccccc2)n1	none
NNC(=O)c1ccc(OCC2CC(c3ccc(Cl)cc3)=NO2)cc1 (centres undefined)	none (no result: Lmaj promast, Arbovirus anti, WT yeast gro inh)
COc1ccc(-c2cc(CNC(=O)CN(C)Cc3ccccc3)on2)cc1	none
COc1ccc(C(=O)CSc2nnc(CN3CCCC3)n2-c2ccc(F)cc2)c(OC)c1	Lmaj promast 80
O=C(CSc1ccccc1)Nc1nnc(COc2ccc(Cl)cc2)s1	none
Cc1cccc(C(=O)Oc2ccccc2/C=N/Nc2ccc([N+](=O)[O-])cc2)c1	Lmaj promast 98.1
CCn1c(C)[n+](Cc2ccccc2)c2ccc(Cl)cc21	none

Screening data (PubChem BioAssay)
